Assay results published in PubChem BioAssay AID1903 (Southern Research Specialized Biocontainment Screening …, 2009).
Several values for one entry are separate records, joined by “and”; a condition that tells them apart may be missing. Equal values may be shown once. The campaign covered roughly 310,000 compounds. About 1,200 (0.39%) were called active. No rule for the calls is given here. Only a sample is shown. Potency and affinity values are given separately.

Target: Large T antigen (Simian virus 40) (UniProt P03070)
Assay: TAg ATPase/helicase activity blockers – biochemical (AID 1903)
Conditions: SV40 large T antigen ATPase/helicase inhibition assay; at 20 µM; hits give high values

Chain of Large T antigen (Simian virus 40) (P03070 whole entry, looked up): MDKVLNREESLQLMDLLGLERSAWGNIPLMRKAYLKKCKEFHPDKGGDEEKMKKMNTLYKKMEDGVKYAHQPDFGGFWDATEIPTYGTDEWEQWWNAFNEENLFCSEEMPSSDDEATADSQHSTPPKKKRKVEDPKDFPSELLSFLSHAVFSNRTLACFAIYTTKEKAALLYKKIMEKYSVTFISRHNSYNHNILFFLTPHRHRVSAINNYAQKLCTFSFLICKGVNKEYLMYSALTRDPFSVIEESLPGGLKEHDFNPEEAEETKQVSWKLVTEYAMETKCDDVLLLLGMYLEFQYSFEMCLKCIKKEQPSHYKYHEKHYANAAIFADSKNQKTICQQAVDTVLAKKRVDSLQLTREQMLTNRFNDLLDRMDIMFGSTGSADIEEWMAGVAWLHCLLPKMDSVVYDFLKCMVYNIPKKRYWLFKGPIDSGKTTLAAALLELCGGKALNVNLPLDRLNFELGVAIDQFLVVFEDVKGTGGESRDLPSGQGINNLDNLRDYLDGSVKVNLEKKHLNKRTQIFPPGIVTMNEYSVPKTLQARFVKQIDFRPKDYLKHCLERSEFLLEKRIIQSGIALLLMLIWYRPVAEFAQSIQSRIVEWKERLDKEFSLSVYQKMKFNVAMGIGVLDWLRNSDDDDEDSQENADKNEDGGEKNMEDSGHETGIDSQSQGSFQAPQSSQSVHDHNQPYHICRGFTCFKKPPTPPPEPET

inhibition, inactive:
CC(=O)c1sc(NC(=O)COc2ccccc2)nc1C 3.21%
CC(C)CCNC(=O)C(=O)Nc1cc2c3c(c1)CCC(=O)N3CCC2 -2.67%
COC(=O)c1ccc(CNC(=O)C23CC4CC(CC(C4)C2)C3)cc1 -3.62%
CCCCc1oc2c(c(=O)c1C)C(=O)CC(c1ccccc1)C2 (centres undefined) 4.52%
CCC(=O)N1CCN(c2ccc(NC(=O)c3ccc(C#N)cc3F)cc2Cl)CC1 6.06%
CCc1ccc(NC(=O)C(=O)N/N=C(\C)CC(=O)Nc2ccccn2)cc1 11.4%
CCC(NC(=O)c1ccc(C#CC2(O)CCCCC2)cc1)C(=O)O (centres undefined) 8.73%
COc1ccc(/C=N/Nc2cc(C)nc3c(C)cccc23)cc1 4.3%
COc1ccc(OC)c(/C=N/Nc2nncn2/N=C/c2cc(OC)ccc2OC)c1 12.7%
COc1cc(/C=N/Nc2nn3cnnc3c3ccccc23)ccc1O 8.69%
CCc1nnc(N/N=C/c2ccc(O)c(OC)c2)n1N 38%
COc1ccc(/C=N/NC2=NCCCCC2)cc1 -2.48%
COc1cccc2c(N/N=C/c3ccccc3)cc(C)nc12 4.18%
Oc1ccc(/C=N/NC2=NCCCCC2)cc1 25.1%
COc1cc(/C=N/Nc2ccccc2)ccc1O 27.7%
CCc1ccc(NC(=O)C2CCN(S(=O)(=O)c3ccc4c(c3)N(C(C)=O)CCO4)CC2)cc1 -0.74%
Cc1ccc(S(=O)(=O)NCCCN2CCCC2)cc1 13.3%
c1ccc(CNc2nc3ccccc3n2CCN2CCOCC2)nc1 7.87%
Cc1ccc(NC(=O)c2nc[nH]c2C(=O)N2CCC(C)CC2)cc1 9.16%
O=C(Cn1nc(-c2cccs2)ccc1=O)Nc1ccc(Br)cc1 3.47%
O=C1CC(C(=O)Nc2ccc(Cl)cc2[N+](=O)[O-])C2(CCCCC2)O1 (centres undefined) 6.86%
COc1ccccc1OCc1nn[nH]n1 11.9%
CCC1CCCCN1CCCNC(=O)c1cc2c(=O)[nH]c3ccccc3c2n1C (centres undefined) 8.49%
O=C(Nc1c(Cl)cc(Cl)cc1-c1nc2ccccc2s1)c1ccc(Br)o1 6.8%
COC(CN(C)C(=O)c1ccc(CS(=O)(=O)c2ccccc2C)o1)OC 6.06%
Cc1nnc(-c2ccccc2)c[n+]1[O-] 2.44%
Oc1c(Br)cc(/C=N/n2c(-c3ccccc3)n[nH]c2=S)cc1Br 29.7%
Oc1c(Br)cc(/C=N/n2c(-c3ccccc3)n[nH]c2=S)c(O)c1Br 30.1%
CCOC(=O)N/N=C(/C)c1ccc(N2C(=O)C3CCCCC3C2=O)cc1 (centres undefined) 11.8%
O=C(O)c1ccc(N(Cc2ccccc2)S(=O)(=O)c2ccccc2)cc1 1.43% and 0.12%
CN(C[C@H](Cc1ccccc1)N(C[C@H](Cc1ccccc1)N(CCc1cc(C(F)(F)F)cc(C(F)(F)F)c1)N=O)N=O)N=O 0.235%
Cc1c(NC(=O)CN2CCN(c3ccccc3)CC2)c(=O)n(-c2ccccc2)n1C 3.86%
CCC(=O)c1ccc(OCC(=O)OCC(=O)Nc2c(C)n(C)n(-c3ccccc3)c2=O)cc1 12.3%
COc1ccc(N2CCN(CC(=O)Nc3sccc3C#N)CC2)cc1 8.41%
Cc1c(NC(=O)CN2CCN(c3ccc(F)cc3)CC2)c(=O)n(-c2ccccc2)n1C 6.05%
O=C(CN1CCN(c2ccc(F)cc2)CC1)Nc1ccc2c(c1)OCCO2 8.68%
N#Cc1ccsc1NC(=O)CN1CCN(c2ccccc2)CC1 9.52%
Cc1cc(C)cc(OCC(=O)OCC(=O)Nc2c(C)n(C)n(-c3ccccc3)c2=O)c1 15.2%
O=C(CN1CCN(c2ccccc2)CC1)Nc1ccc2c(c1)OCCO2 -0.06%
CCOc1ccc(C2/C(=C(/O)c3ccc4c(c3)CC(C)O4)C(=O)C(=O)N2CCCn2ccnc2)cc1OCC (centres undefined) 2.21%
Cc1ccsc1/C=N/NC(=O)c1cccnc1 10.3%
COc1cccc(N/C=C/C(=O)c2ccc(OC)c(OC)c2)c1 15.6%
Cc1cc(NC(=O)c2ccc3c(c2)C(=O)N(C)C3=O)no1 21.4%
COc1ccccc1C(=O)Nc1cccc2c1CCCC2 3.42%
Cc1cc(CNC(=O)CCc2nnc(CCCc3ccccc3)o2)nn1C 23%
Cc1cccc(N(CC(=O)NCc2ccc3c(c2)OCO3)C(=O)CCC(=O)Nc2ccccn2)c1 3.36%
c1ccc(OCCOCCSc2ncccn2)cc1 3.66%
COc1cccc(-c2ccc3nnc(SCC(=O)N4CCOCC4)n3n2)c1 8.56%
COc1cc(OC)c(C(=O)OCC(=O)N2CCOCC2)cc1OC -1.18%
COc1ccc(N2CCN(CC(=O)Nc3cc(C)on3)CC2)cc1 12.3%
CC(C)(C)NC(=O)NC(=O)CN1CCN(c2ccccc2)CC1 -1%
COc1ccc(N2CCN(CC(=O)NC(=O)NC(C)(C)C)CC2)cc1 22.3%
CC(=O)c1ccc(N2CCN(CC(=O)Nc3cc(C)on3)CC2)cc1 11.5%
CCCN(CC(=O)Nc1ccc(Cl)cc1Cl)Cc1cc(=O)n2ccsc2n1 -0.76%
COc1ccc(C(=O)NCc2nnc(SCC(=O)Nc3nnc(C)s3)o2)cc1 11.2%
Cc1ccc(S(=O)(=O)NCC(=O)N(CC(=O)NC2CCCC2)c2ccc3c(c2)OCCO3)cc1 6.71%
CCOc1c(C)cnc2c1c(=O)n(Cc1c(F)cccc1Cl)c(=O)n2C 18.6%
CCOc1ccc(N2C(N)=NC(N)=NC2(C)C)cc1 2.99%
COc1ccc(N2Nc3n[nH]c(N)c3N2)cc1 34.9%
COc1ccc(NC2=CC(c3ccc(OC)cc3)N(c3ccc(OC)cc3)C2=O)cc1 (centres undefined) 11.9%
Cc1cc(NS(=O)(=O)c2cccs2)no1 -2.38%
CC(=O)Nc1cccc(NC(=O)CSc2ncc(C(=O)Nc3ccccc3)c(=O)n2C)c1 19.6%
Fc1ccccc1COc1ccc(Br)cc1CNCC1CCCO1 (centres undefined) 4.34%
Cc1cccc(N2C(=O)c3ccccc3C2=O)n1 4.5%
Cc1cccc(N2C(=O)c3ccc(Br)cc3C2=O)n1 8.73%
Cc1csc(NC(=O)c2cc(=O)[nH]c3ccccc23)n1 5.64%
CN(C)S(=O)(=O)c1ccc(Cl)c(NC(=O)CN2CCNC(=O)C2)c1 5.76%
Cc1ccc(C)c(NC(=O)C(Sc2nc3ccccc3c(=O)n2CC(C)C)c2ccccc2)c1 (centres undefined) 4.6%
COc1ccc(C=O)cc1CN1C(=O)c2ccccc2C1=O 0.06%
COc1ccc(C)cc1CN1C(=O)c2ccccc2C1=O 2.66%
COc1ccc(CN2CC(C(=O)N3CCOCC3)CC2=O)cc1 (centres undefined) 13.7%
Cc1c(NC(=O)c2ccc(-c3ccc([N+](=O)[O-])cc3Cl)o2)c(=O)n(-c2ccccc2)n1C 7.53%
N=C1/C(=C\c2ccc(SCc3ccccc3)o2)C(=O)N=C2SC=NN12 -0.34%
CCS(=O)(=O)C1=NN2C(=N)/C(=C\c3ccc(SCc4ccco4)o3)C(=O)N=C2S1 59.6%
CC1=NN2C(=N)/C(=C\c3ccc(SCc4ccccc4)o3)C(=O)N=C2S1 15.7%
O=C(O)CN1C(=O)/C(=C/c2ccc(SCc3ccccc3)o2)SC1=S 12.4%
CCC1=NN2C(=N)/C(=C\c3ccc(SCc4ccco4)o3)C(=O)N=C2S1 0.38%
O=C1NC(=S)S/C1=C/c1ccc(OC(=O)c2ccco2)cc1 12%
Cc1ccc(-c2nnc(SC(C)C(=O)NCC3CCCO3)nc2-c2ccc(C)cc2)cc1 (centres undefined) 7.01%
Cn1c(=O)n(CCOc2ccc(Cl)cc2Cl)c2ccccc21 24.1%
O=C(COC(=O)c1ccccc1Oc1ccccc1)NC1CCS(=O)(=O)C1 (centres undefined) 2.91%
COc1ccc(C2c3sc(=O)[nH]c3SCC2C(N)=O)cc1 (centres undefined) 12.6%
CCCCOP(=O)(c1ccc(N(C)C)cc1)C(O)c1ccccc1F (centres undefined) 0.81%
O=C(CN(C(=O)CCC(=O)Nc1ccccn1)c1cccc(F)c1)NCc1ccc2c(c1)OCO2 5.37%
CCCNC(=O)N[C@@H](CCSC)C(=O)OC 1.19%
N#C/C(=C\c1ccccc1Cl)C(=O)NC(=O)Oc1ccccc1 23.3%
CCCCCc1nc2c(c(=O)c3ccccc3n2C)c(=O)n1Cc1ccc(OC)cc1 6.54%
c1ccc(-n2cc(CN3CCCC(CN4CCCC4)C3)c(-c3ccc4c(c3)OCO4)n2)cc1 (centres undefined) 0.36%
CC(=O)c1cccc(NC(=O)CCNC(=O)c2ccccc2Cl)c1 7.59%
O=C(N/N=C(\c1ccccc1)c1cccnc1)c1ccc(O)cc1 14.2%
O=C(N/N=C(\c1ccccc1)c1cccnc1)c1cccc(F)c1 8.05%
CCOC(=O)C1CCCN(C(=O)c2cn(CC)c3ccc(S(=O)(=O)N(C)C)cc3c2=O)C1 (centres undefined) 12.6%
Cc1c(Cl)cccc1NC(=O)Cn1cnc(S(=O)(=O)N2CCCC2)c1 12.7%
CC(NC(=S)Nc1ccc(Cl)cc1)C(c1ccccc1)N1CCOCC1 (centres undefined) 8.17%
